# Assay results taken from article PMC4336329 (PLoS ONE, 2015).
# Out of some 310,000 compounds screened, about 14,000 (4.5%) showed an effect of 50% or more. The effect is printed as a negative number. The list comes from a sample in which strong results are over-represented; it also holds similar structures and randomly drawn compounds.
# Molecular target: human ether-à-go-go-related gene (hERG) potassium channel (human, UniProt Q12809)
# Experiment: primary screen, population patch clamp on CHO cells stably expressing hERG; higher = less effect of the substance
# 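Further: peak tail current of the secondary pulse compared with the same well before compound.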
# Sequence of human ether-à-go-go-related gene (hERG) potassium channel (Q12809 whole entry, looked up): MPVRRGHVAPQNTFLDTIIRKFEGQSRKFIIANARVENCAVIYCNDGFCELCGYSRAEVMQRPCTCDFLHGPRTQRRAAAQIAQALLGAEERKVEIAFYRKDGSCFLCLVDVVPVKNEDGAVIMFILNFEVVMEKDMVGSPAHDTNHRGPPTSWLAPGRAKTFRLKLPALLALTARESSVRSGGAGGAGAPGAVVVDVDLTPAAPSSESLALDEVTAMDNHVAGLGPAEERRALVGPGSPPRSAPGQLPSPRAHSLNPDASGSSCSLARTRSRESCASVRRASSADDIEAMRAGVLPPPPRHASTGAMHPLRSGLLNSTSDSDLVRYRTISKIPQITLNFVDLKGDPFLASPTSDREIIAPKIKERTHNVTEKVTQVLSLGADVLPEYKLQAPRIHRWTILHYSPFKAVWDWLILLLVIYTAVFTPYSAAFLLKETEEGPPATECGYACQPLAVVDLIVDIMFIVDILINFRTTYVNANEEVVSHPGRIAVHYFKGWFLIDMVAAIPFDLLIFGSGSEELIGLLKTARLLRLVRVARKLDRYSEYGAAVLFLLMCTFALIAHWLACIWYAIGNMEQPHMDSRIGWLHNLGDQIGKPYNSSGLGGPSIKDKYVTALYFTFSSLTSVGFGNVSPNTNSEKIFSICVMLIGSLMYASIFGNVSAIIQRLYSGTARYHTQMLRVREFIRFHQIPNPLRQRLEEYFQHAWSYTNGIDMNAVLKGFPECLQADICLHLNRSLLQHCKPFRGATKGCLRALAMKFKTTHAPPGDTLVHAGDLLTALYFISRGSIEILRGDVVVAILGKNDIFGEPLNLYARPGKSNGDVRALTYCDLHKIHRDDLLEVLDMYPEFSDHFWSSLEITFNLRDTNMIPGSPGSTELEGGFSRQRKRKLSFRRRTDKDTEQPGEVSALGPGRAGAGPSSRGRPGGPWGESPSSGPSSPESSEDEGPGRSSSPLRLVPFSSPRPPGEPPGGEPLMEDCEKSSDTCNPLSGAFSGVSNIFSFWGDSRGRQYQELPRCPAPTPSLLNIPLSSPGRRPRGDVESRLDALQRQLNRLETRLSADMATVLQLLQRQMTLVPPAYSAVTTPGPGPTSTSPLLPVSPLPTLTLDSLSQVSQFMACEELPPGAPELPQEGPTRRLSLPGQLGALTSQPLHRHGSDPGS
row,Structure (SMILES),"hERG current change (%, negative = inhibition) at 10uM [%]"
1,CCc1ccccc1NC(=O)c1cc([N+](=O)[O-])ccc1N1CCOCC1,-16.5
2,CCO[C@@H]1OC(C(=O)N2CCN(Cc3ccc4c(c3)OCO4)CC2)=C[C@H](c2cn(C(C)=O)c3ccccc23)[C@H]1CCCO,-39.7
3,CCn1cc(C(=O)N(C)c2ccc(OC)cc2OC)c2cc(OC)c(OC)cc2c1=O,12.4
4,Cc1cc(=O)oc2cc(OCC(=O)NCc3ccco3)ccc12,-6.81
5,CC(=O)c1ccc(-c2ccc(C(=O)N3CCN(c4ccc(F)cc4)CC3)o2)cc1,-16.7
6,Cc1nnc2c(NC3CCCC3)nc3ccccc3n12,-37.3
7,CC(=O)Nc1ccc2nc(NC(=O)c3ccc([N+](=O)[O-])s3)sc2c1,8.75
8,COc1ccc(NC(=O)CSc2nnc3ccc(-c4cccnc4)nn23)cc1,-46.4
9,CCOC(=O)N1CCN(C(=O)CN(c2cccc(OC)c2)S(C)(=O)=O)CC1,-5.17
10,O=C(CN1CCN(C(=O)N2CCCCC2)CC1)Nc1ccc(F)cc1,-74.9
11,CCCCn1c(SCn2nnc3ccccc3c2=O)nc2cc(S(N)(=O)=O)ccc21,-34.5
12,COc1ccc(N=C2SCC(c3ccc(C)cc3)=NN2CCO)cc1,-9.63
13,CCOC(=O)C1(CCCc2ccccc2)CCN(C(=O)CCc2cnccn2)CC1,-66.4
14,COc1ccc(NC(=O)NCCCN2CCC(Cc3ccccc3)CC2)cc1,-77.5
15,COc1ccc(CCN(C)C2CCCN(C(=O)CCC(F)(F)F)C2)cc1OC (stereo not drawn),-52
16,CCc1ccccc1OCC(=O)Nc1cc(S(=O)(=O)N(CC)CC)ccc1N1CCOCC1,-7.83
17,CCCNC(=O)c1onc(CSc2ccc(Cl)cc2)c1C(=O)NCCOC,-19.7
18,O=C(c1cc(COc2c(F)cccc2F)on1)N1CCCCCC1,4.46
19,Cc1cc(NC(=O)CSc2nnc(COc3ccccc3)n2Cc2ccco2)no1,2.24
20,CCOC(=O)C1(CCOc2ccccc2)CCN(Cc2ccncc2)CC1,-52
21,NC(=O)CCn1c(C(=O)c2ccc(Cl)cc2)c2ccccc2[n+]1[O-],-23.7

row,Structure (SMILES),"hERG current change (%, negative = inhibition) at 10uM [%]"
1,Cc1cc(C)nc(N2CCN(c3nnnn3-c3ccccc3)CC2)n1,9.05
2,CC1CCN(C(=O)c2cc3c(=O)n4ccccc4nc3s2)CC1,18.7
3,COc1ccc(Cl)cc1NC(=O)c1nnn(CC(=O)Nc2ccc(OC)c(OC)c2)c1N,15.1
4,Cc1nc(N)nc(N/N=C/c2c(F)cccc2Cl)n1,3.11
5,Cc1c(CNCCc2ccc(Cl)cc2)c(C(=O)O)c(C)n1Cc1ccccc1,-50.1
6,O=C(NC1CCCCC1)c1ccccc1NC(=O)C1CC(=O)N(c2ccc(Cl)cc2)C1 (stereo not drawn),2.36
7,O=C(O)C(=O)O.O=C(c1cccc(Cl)c1)N1CCN(Cc2c[nH]c3ccccc23)CC1,-20.4
8,Cc1ccc2c(CC(=O)NC3CCS(=O)(=O)C3)coc2c1C (stereo not drawn),1.78
9,CCc1nnc(NC(=O)CN2C(=O)NC3(CC(C)CC(C)(C)C3)C2=O)s1 (stereo not drawn),7.29
10,Cc1ccc(-c2nc(C(=O)NCCCN3CCOCC3)cc3c2[nH]c2ccccc23)cc1,-15
11,O=C(CCCn1ncn2c(cc3occc32)c1=O)N1CCc2ccccc2C1,-63
12,COc1ccc(OC)c(S(=O)(=O)Nc2ccc3c(c2)n(C)c(=O)n3C)c1,1.61
13,Fc1ccc(COc2ccccc2-c2ccnc3ncnn23)cc1,-6.51
14,Cc1ccc(N)c(N)c1,6.61
15,CC1(C)CC2CN(C(=O)Cc3ccccc3)C(C)(C2)C1 (stereo not drawn),0.0688
16,N#Cc1ccc(C(=O)CN2CCN(c3ccccc3)CC2)cc1,-42.8
17,O=C(Cc1ccc(Cl)cc1)Nc1ccccc1N1CCN(C(=O)c2ccccc2)CC1,-72.1
18,Cc1cc(C(=O)N2CCN(c3ccc([N+](=O)[O-])cc3)CC2)n[nH]1,-78.5
19,CCOC(=O)C1CCCN(Cc2nc(N)nc(Nc3ccccc3)n2)C1 (stereo not drawn),-71.2
20,Cc1c(C(=O)OCC(=O)NCc2ccco2)oc2ccccc12,2.46
21,Cc1cc(=O)oc2ccc(OCc3ccccc3)cc12,5.11

row,Structure (SMILES),"hERG current change (%, negative = inhibition) at 10uM [%]"
1,CC(=O)c1cccc(NC(=O)/C(=C\c2ccco2)NC(=O)c2cccs2)c1,-9.8
2,CCOC(=O)c1ccc(Oc2c(C)oc3cc(OS(C)(=O)=O)ccc3c2=O)cc1,-66
3,O=[N+]([O-])c1ccc(OCCCCN2CCCCC2)cc1,-69.4
4,C=CCc1c(C)nc(C)nc1N/N=C/c1ccc([N+](=O)[O-])cc1.Cl,-56.3
5,S=c1[nH]nc(-c2ccc(Br)cc2)n1-c1ccc(Br)cc1,12.2
6,CS(=O)(=O)c1ccc(C(=O)N2CCN(Cc3ccccc3)CC2)cc1,-55
7,CCOC(=O)Nc1ccc(S(=O)(=O)N2CCOCC2)cc1,6.38
8,C#CCOCCOCCOCCNc1nc(N2CCN(C(=O)C([C@@H](C)CC)n3cc(C(N)Cc4ccc(O)cc4)nn3)CC2)nc(N2CCN(C(=O)[C@H](CCC(=O)O)n3cc(C(N)[C@H](C)CC)nn3)CC2)n1.Cl (stereo partly drawn),4.5
9,COc1ccc2oc(=O)c(C(=O)Nc3ccccc3O)cc2c1,8.79
10,COC(=O)CCCC1=CC2=CC(=O)C(C)(OC(=O)c3cnc4ccccc4n3)C(=O)C2=CO1 (stereo not drawn),7.07
11,COc1ccc(CCNC(=O)C(=O)Nc2ccc3nc4n(c(=O)c3c2)CCCCC4)cc1OC,-27.3
12,COc1cccc(CNCCc2c[nH]c3ccccc23)c1OC.Cl,-11.1
13,CCn1cc(CN2CCC(C(=O)Nc3cccc(-c4cccc(OC)c4)c3)CC2)c(C)n1,-46.3
14,Cc1cccc(OCC(=O)Nc2ccc(S(=O)(=O)Nc3onc(C)c3C)cc2)c1C,13.3
15,COc1ccc(NC(=S)N/C(=N/S(=O)(=O)c2ccc(C)cc2)c2ccccc2)cc1,21.2
16,CC(C)(C)c1ccccc1NC(=O)c1ccc2c(c1)SC1=NS(=O)(=O)CCN12,6.51
17,CCOC(=O)C1CCN(CC(O)COCc2ccc3c(c2)OCO3)CC1.Cl (stereo not drawn),-46
18,CCn1cc(CN2CCN(CCC(C)C)C(CCO)C2)c2ccccc21 (stereo not drawn),-31.9
19,Cc1cc(C(=O)CN2CCN(CC(=O)Nc3cccc(F)c3)CC2)c(C)n1C1CC1,-56.2
20,COc1ccc(Cl)cc1Nc1nc(-c2cccnc2)cs1,5.19
21,COc1ccc(NC(=O)CN2CCN(S(=O)(=O)c3ccc(F)cc3)CC2)cc1Cl,-1.67

row,Structure (SMILES),"hERG current change (%, negative = inhibition) at 10uM [%]"
1,O=C(COc1ccc(-n2cnnn2)cc1)Nc1ccc(F)c(F)c1F,5.48
2,CCOc1ccc2c(=O)c(Oc3ccccc3)c(C)oc2c1,-6.41
3,O=C(NCCCN1CCCCC1)C1CC(=O)N(CCc2ccccc2)C1 (stereo not drawn),12.3
4,O=C(Nn1cnnc1)c1ccc(Cl)cc1,17.7
5,COCCCN1C(=O)C(=O)/C(=C(/O)c2ccccc2)C1c1ccc(N(C)C)cc1 (stereo not drawn),12.8
6,Cn1cccc1Cc1nnc(SCC(=O)Nc2nccs2)n1CCc1ccccc1,-9.58
7,Cc1cc(OCC(=O)NCc2ccccn2)c2c(C)c(C)c(=O)oc2c1,-11.2
8,CCOc1cc(/C=N/NS(=O)(=O)c2ccccc2)ccc1OS(=O)(=O)c1ccc(C)cc1,2.1
9,OC(COC(c1ccc(F)cc1)c1ccc(F)cc1)CN1CCc2ccccc2C1 (stereo not drawn),-73.7
10,O=C(C1CC(=O)N(c2ccc(Cl)cc2)C1)N1CCOCC1 (stereo not drawn),-0.293
11,Cc1cc(OCC(=O)N2CCC(C(=O)O)(c3ccccc3)CC2)c2c(C)cc(=O)oc2c1,11.6
12,O=C(NNC(=O)c1ccc([N+](=O)[O-])cc1)c1ccc(F)cc1,6.25
13,COc1ccc(Cn2c(=S)[nH]c3cc(C(=O)NCc4cccnc4)ccc3c2=O)cc1,12.3
14,CCCCn1c(O)c(C(CC)=NCc2cc(OC)cc(OC)c2)c(=O)[nH]c1=O,-13.8
15,O=C(CCS(=O)(=O)c1ccc(Cl)cc1)Nc1ccc(N2CCOCC2)cc1,-6.95
16,Cc1ccc(NC(=O)c2sc(C)nc2C)c(C)c1,1.97
17,COc1ccc(OCC(=O)Nc2ccc3c(c2)nc(CN2CCCC2)n3C)cc1,-26.9
18,O=C(c1ccc(Cl)cc1)c1ccc(OCC(=O)N2CCOCC2)cc1,-40.8
